Among the data in PubChem BioAssay AID602449 (Sanford-Burnham Center for Chemical Genomics, 2012) are inhibition values, retold here.

The whole screen tested about 360,000 compounds, of which about 5,000 (1.4%) were called active.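 The calls were made as follows: active = inhibition of 50% or more, scaled per plate between neutral and stimulator controls; inactive = the rest.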 The list comes from a sample in which actives are over-represented; it also holds similar structures and randomly drawn compounds.

In general, inhibition refers to the drop in the measured response relative to a control, in per cent.

This experiment in a line: blockers of Ca2+-induced mitochondrial swelling – biochemical, isolated mouse mitochondria, absorbance, primary screen (AID 602449).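 Also: 0% = DMSO wells given calcium and 100% = 1 mM EGTA wells.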 The note with it: 30 min, at 10 µM, hits give high values.
Consider `CC/C(=N\NC(=O)c1ccccc1Cl)c1ccc(Br)s1`, for which the inhibition is -0.9% (inactive).

As for `O=c1[nH]c(/C=C/c2cccc(Br)c2)nc2ccccc12`, the inhibition was 2.1% (inactive).

On to `CC(NS(=O)(=O)c1ccc(Cl)cc1)C(=O)Nc1ccc2c(c1)OCCO2` (stereo not given), for which the inhibition is -0.3% (inactive).

In the case of `CC(=O)c1c(C)[nH]c(C(=O)COC(=O)c2cccc(S(=O)(=O)N(C)c3ccccc3)c2)c1C`, the inhibition is 99.3% (active).

`O=C(c1ccc(F)cc1)c1c[nH]c(C(=O)NCc2cccnc2)c1`: the inhibition was 0.8% (inactive).

Regarding `CC(NCC(=O)Nc1cc(Cl)cc(Cl)c1)c1ccccc1` (stereo not given), the inhibition is 3.1% (inactive).

Take `Cc1ccc(C)c(S(=O)(=O)n2cnc3ccccc32)c1`: the inhibition is -3.1% (inactive).

As for `COC(=O)C1CC2=C(CC(C)(C)CC2=O)N(c2ccccc2)C1=O` (stereo not given), the inhibition was -0.8% (inactive).

`O=C(Nc1ccccc1F)C1C2C=CC3(O2)C1C(=O)N(c1cccnc1)C3C(=O)NC1CCCCC1` (stereo not given): the inhibition is 1.6% (inactive).

In the case of `NC(N)=N/N=C/c1ccc(Cl)c([N+](=O)[O-])c1`, the inhibition is 90.5% (active).

In the case of `COC(=O)C(Cc1c[nH]c2ccccc12)NC(=O)CCNC(=O)c1ccco1` (stereo not given), the inhibition was -1% (inactive).

On to `O=C(CSc1nc2[nH]c(=O)[nH]c(=O)c2s1)Nc1cccc(F)c1`, for which the inhibition was -0.6% (inactive).

As to `COc1ccccc1Nc1ncc(C(C)=O)c(C)n1`, the inhibition is -2.1% (inactive).

On to `CN1CCN(c2ncc3c(n2)CC(c2ccccc2F)CC3=O)CC1` (stereo not given), for which the inhibition is 1.4% (inactive).

As to `Cc1nc(-c2ccc(F)cc2)c(CC(=O)Nc2cc(S(=O)(=O)N3CCCCC3)ccc2C)s1`, the inhibition was -0.4% (inactive).

As to `COc1ccc2oc(-c3cccc(NC(=O)CSc4ccc(Cl)cc4)c3)nc2c1`, the inhibition was 86.6% (active).

As to `Cn1c(=O)c(=O)n(C)c2cc(S(=O)(=O)NCCN3CCN(c4ccccc4F)CC3)ccc21`, the inhibition was 1.9% (inactive).

For the compound `CCOC(=O)C1CCN(C(=O)CSc2cc(=O)n(C)c3ccccc23)CC1`, the inhibition is 0.5% (inactive).

Regarding `Clc1ccc(-c2cc(C3CCNCC3)[nH]n2)c(Cl)c1`, the inhibition was 76.8% (active).

Turning to `Cc1cc(F)ccc1NC(=S)NCCc1ccccc1`, the inhibition was 0% (inactive).

Consider `Cn1nccc1C(=O)NC1CCCc2c1cnn2-c1ccc(F)cc1F` (stereo not given), for which the inhibition was 89.9% (active).

For the compound `COc1ccc(Br)cc1C(=O)Nc1cccc(C)c1C`, the inhibition was -1.2% (inactive).

As to `COc1cccc(N(Cc2nnc3n2CCCCC3)C(=O)Nc2ccccc2F)c1`, the inhibition is 0.7% (inactive).

`Cc1cc(C)n(CCNS(=O)(=O)c2ccc(Cl)cc2)n1`: the inhibition was 0% (inactive).

With `O=S(=O)(O)c1cc2onnc2c2ccccc12`, the inhibition was 0.1% (inactive).

For `Cc1ccc(CNC(=O)[C@@H](NC(=O)Cc2ccccc2)C(C)C)cc1`, the inhibition is 0.5% (inactive).

Turning to `O=C1CCN(Cc2ccc([N+](=O)[O-])cc2)CCN1[C@H](CO)Cc1ccccc1`, the inhibition was -0.2% (inactive).

Consider `CCn1c(CNC(=O)c2cc(OC)c(OC)c(OC)c2)cc2cc(C)ccc21`, for which the inhibition was 68.8% (active).

`CCOc1ccc(NC(=O)CN(C)C(=O)CSc2ccccc2)cc1OCC`: the inhibition was 1% (inactive).

Turning to `CCC1C=C(c2ccccc2)C=CN=C1N(CC)CC` (stereo not given), the inhibition is -0.1% (inactive).

As for `COc1ccc(-c2noc(CCC(=O)N3CCN(c4cccc(C)c4)CC3)n2)cc1`, the inhibition is 0.4% (inactive).

For the compound `Cc1ccc(S(=O)(=O)NC2CCCCCC2)cc1C(N)=O`, the inhibition was 1% (inactive).

`COc1ccc(C(C)C)cc1S(=O)(=O)Nc1ncn[nH]1`: the inhibition was -0.4% (inactive).

In the case of `O=C(Cc1ccsc1)N1CCN(S(=O)(=O)c2cc(C(F)(F)F)cc(C(F)(F)F)c2)CC1`, the inhibition was 53.1% (active).

Take `NC(=O)C1CCN(C(=O)c2ccc(C(F)(F)F)cc2)CC1`: the inhibition is -3.2% (inactive).

For `CCCN(CCC)c1c([N+](=O)[O-])c(=O)oc2ccccc12`, the inhibition is -6.7% (inactive).

Turning to `CCN1C(=O)[C@@H]2[C@@H](c3ccc(-c4cccc(Cl)c4)cc3)N3CCC[C@@]3(C(=O)OC)[C@@H]2C1=O`, the inhibition was -1% (inactive).

On to `COc1cc(C(=O)NNC(=O)CN2C(=O)NC3(CCCC3)C2=O)cc(OC)c1OC`, for which the inhibition was -0.8% (inactive).

`COc1cccc(CNc2nc(NCc3ccccc3OC)nc3ccsc23)c1`: the inhibition is 94.6% (active).

Consider `COc1ccc(C)cc1-n1nnnc1SCC(=O)c1cc(C)n(Cc2ccco2)c1C`, for which the inhibition was -2.3% (inactive).

As to `Fc1ccc(COc2cccc(-c3n[nH]c(=S)o3)c2)cc1`, the inhibition was 8.5% (inactive).

Turning to `COC(=O)C1C(=O)NCC1c1ccc(OC)cc1` (stereo not given), the inhibition was 1.1% (inactive).

Consider `CN(C)C(CNC(=O)c1cccc(S(=O)(=O)Nc2ccc(Br)cc2)c1)c1ccco1` (stereo not given), for which the inhibition is -0.5% (inactive).

As for `Cc1c(NC(=O)CCCOc2ccccc2)cccc1[N+](=O)[O-]`, the inhibition is 0.1% (inactive).

For the compound `COc1ccc(NC(=O)NCCN2CCN(c3ccc(C)cc3)CC2)c(Cl)c1`, the inhibition was 0.3% (inactive).

Regarding `N/C(=N\S(=O)(=O)c1cc(C(F)(F)F)cc(C(F)(F)F)c1)c1cccs1`, the inhibition was 35.4% (inactive).

`COc1ccccc1N(CC(=O)Nc1ccc(C(F)(F)F)cc1)S(C)(=O)=O`: the inhibition was -0.2% (inactive).

For `S=C(NCCc1ccccc1)NCc1ccccc1Cl`, the inhibition was 69.8% (active).

As for `O=[N+]([O-])c1cccc(C=NN=Cc2ccccc2O)c1`, the inhibition was 2.1% (inactive).

For the compound `Cc1c(Cl)c([N+](=O)[O-])nn1CC(=O)NCC1CCCO1` (stereo not given), the inhibition was -1.6% (inactive).

Turning to `O=C(CCN1C(=O)c2ccccc2C1=O)NNC(=O)c1ccc(Cl)cc1Cl`, the inhibition is -0.8% (inactive).

`CCCCN(C(=O)/C=C/c1ccco1)c1c(N)n(CC(C)C)c(=O)[nH]c1=O`: the inhibition is 0% (inactive).

For `CC1Sc2ccc(C(=O)NCc3ccccc3Cl)cc2NC1=O` (stereo not given), the inhibition is -1% (inactive).

For the compound `O=C(CN1C(=O)NC2(CCCCCCC2)C1=O)NCc1ccc(F)cc1`, the inhibition was -0.5% (inactive).

`CC(=O)c1c(C)[nH]c(C(=O)CN2C(=O)NC(C)(C)C2=O)c1C`: the inhibition is -0.1% (inactive).

For the compound `CCOC(=O)c1sc(NC(=O)CSc2nc(C)cc(C(F)(F)F)n2)c(C#N)c1C`, the inhibition is 13.1% (inactive).

With `COc1cc(SC)ccc1C(=O)Nc1nc(C)cs1`, the inhibition is 0.2% (inactive).

Turning to `Cn1nnnc1SCC(=O)Nc1cccc(S(=O)(=O)N2CCCCC2)c1`, the inhibition was -0.1% (inactive).

On to `O=C(NCCOc1ccccc1F)Nc1ccc(Br)cc1`, for which the inhibition was 87.9% (active).

On to `O=S(=O)(NCCCc1ccccc1)c1ccc(Br)cc1`, for which the inhibition is 13.4% (inactive).

Regarding `C=CCNC(=O)CCCOc1cccc(C)c1`, the inhibition was 1.5% (inactive).

With `CN(C)Cc1ccccc1C1(O)c2ccccc2CSc2ccccc21` (stereo not given), the inhibition was 52.8% (active).

On to `COc1cc(C)ccc1OCC(=O)OCC(=O)c1ccc[nH]1`, for which the inhibition was 0.5% (inactive).

As to `O=C(COc1ccc(F)cc1Br)NCC1COc2ccccc2O1` (stereo not given), the inhibition is 1.6% (inactive).

For the compound `FC(F)(F)Oc1ccc(NC(=S)NCc2ccccc2)cc1`, the inhibition was 77.1% (active).
